Experimental data reported in PubChem BioAssay (NCATS).
Results filed as inconclusive are left out. Unless noted, the call rests on the fitted dose curve; in most records, active means well fitted curve in either direction with a large enough effect (not every such curve was filed as active); inconclusive means small, poorly fitted or top-dose-only effect, or another doubt; inactive means flat fitted curve, though single readings scatter.

Tests used:
[1] = AP1 Signaling Pathway (AID 357); conditions: ME-180 AP-1-bla reporter, EGF-induced, beta-lactamase ratio, 5 h; at 17.2 µM (top of the series) unless noted;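 further: ME-180 reporter cells stimulated with EGF at its EC50 level; on the % scale 0 is the no-effect control and ±100 the full control effect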
Method in brief: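 First, ME-180 AP-1-bla cells were cultured overnight at 37 °C in low-serum Opti-MEM. Next, titrated compounds with EC50 EGF were incubated 5 hours. Finally, CCF4 was added for 2.5 hours and the 460/530 nm ratio recorded.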

[2] = Stat Signaling Pathway (AID 446); conditions: ME-180 (cervical carcinoma) SIE beta-lactamase reporter, IL-6 stimulated, 5 h; at 17.2 µM (top of the series) unless noted;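 further: ME-180 cervical cancer cells given 40 pM IL-6 alongside compound; SIE-controlled beta-lactamase reporter measured as 460/530 nm FRET emission ratio; on the % scale 0 is the no-effect control and ±100 the full control effect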
Method in brief: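 Compound effects on IL-6-induced STAT reporter activity were measured in ME-180 cells. After overnight culture, cells were co-treated with 40 pM IL-6 for 5 hrs before beta-lactamase substrate loading at room temperature.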

[3] = target: Glucocorticoid receptor (Homo sapiens) (UniProt P04150); experiment: GR-GFP Redistribution (AID 450;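 active means compounds whose dose series gives a full or clear partial fitted curve of increased nuclear translocation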; further: potency means the concentration at half of the fitted maximal effect)
Glucocorticoid receptor (Homo sapiens), sequence (P04150 whole entry, looked up): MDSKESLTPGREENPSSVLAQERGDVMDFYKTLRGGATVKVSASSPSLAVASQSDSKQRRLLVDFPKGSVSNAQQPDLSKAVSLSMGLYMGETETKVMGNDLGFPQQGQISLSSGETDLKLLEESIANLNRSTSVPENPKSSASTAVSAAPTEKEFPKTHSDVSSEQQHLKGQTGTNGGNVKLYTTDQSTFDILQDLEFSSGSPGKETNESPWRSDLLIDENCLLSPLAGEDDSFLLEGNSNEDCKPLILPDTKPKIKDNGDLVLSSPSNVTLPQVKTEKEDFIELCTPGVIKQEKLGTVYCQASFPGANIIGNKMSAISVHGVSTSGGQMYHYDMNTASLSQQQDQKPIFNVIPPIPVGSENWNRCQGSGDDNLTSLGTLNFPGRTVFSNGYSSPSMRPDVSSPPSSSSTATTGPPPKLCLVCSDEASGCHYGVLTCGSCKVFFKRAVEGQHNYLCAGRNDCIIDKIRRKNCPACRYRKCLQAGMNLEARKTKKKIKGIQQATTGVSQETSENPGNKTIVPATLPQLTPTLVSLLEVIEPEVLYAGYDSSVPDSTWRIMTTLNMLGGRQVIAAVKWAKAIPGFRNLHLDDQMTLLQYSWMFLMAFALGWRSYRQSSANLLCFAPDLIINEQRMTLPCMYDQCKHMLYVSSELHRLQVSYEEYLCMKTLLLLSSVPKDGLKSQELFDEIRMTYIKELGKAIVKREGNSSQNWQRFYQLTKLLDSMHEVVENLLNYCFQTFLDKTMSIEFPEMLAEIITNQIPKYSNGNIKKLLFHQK

CCc1nnc(NC(=O)CSc2nc(C)c3c(c2C#N)CCCC3)s1
inactive: activity change, negative = inhibition [1] -12.7% | activity, negative = inhibition [2] -23.4% | Potency [3] > 20.6 µM

CC1(C)Cc2c(C#N)c(N3CCOCC3)nc(-c3ccccc3)c2CO1
inactive: activity change, negative = inhibition [1] -10.7% | activity, negative = inhibition [2] 6.12% | Potency [3] > 20.6 µM

Cc1nc(N2CCN(C(=O)c3ccc(Cl)cc3)CC2)c(C#N)c2c1COC(C)(C)C2
inactive: activity change, negative = inhibition [1] -10% | activity, negative = inhibition [2] -17.4% | Potency [3] > 20.6 µM

CC(=O)Nc1ccc(-c2cc3ccccc3o2)cc1
inactive: activity change, negative = inhibition [1] -10.3% | activity, negative = inhibition [2] -0.606% | Potency [3] > 20.6 µM

CCOc1ccc(-c2nn3c(-c4ccc(OC)cc4)nnc3s2)cc1
inactive: activity change, negative = inhibition [1] -1.24% | activity, negative = inhibition [2] 24.4% | Potency [3] > 20.6 µM

COc1ccc(S(=O)(=O)N2CCC(N3CCCCC3)CC2)cc1
inactive: activity change, negative = inhibition [1] 7.98% | activity, negative = inhibition [2] 6.94% | Potency [3] > 20.6 µM

Cn1c(=O)c2c3c(sc2n2c(SCC(=O)c4ccc(Cl)cc4)nnc12)COC(C)(C)C3
inactive: activity change, negative = inhibition [1] -6.68% | activity, negative = inhibition [2] -0.164% | Potency [3] > 20.6 µM

CC(C)c1nc(NCC2CCCO2)c(C#N)c2c1COC(C)(C)C2 (centres undefined)
inactive: activity change, negative = inhibition [1] -26.1% | activity, negative = inhibition [2] -3.72% | Potency [3] > 20.6 µM

CC1(C)Cc2c(C#N)c(SCC(=O)c3ccccc3)nc(N3CCOCC3)c2CS1
inactive: activity change, negative = inhibition [1] -7.36% | activity, negative = inhibition [2] 0.377% | Potency [3] > 20.6 µM

CCC(=O)Nc1nc2ccccc2n1Cc1ccccc1C
inactive: activity change, negative = inhibition [1] 28.7% | activity, negative = inhibition [2] 2.77% | Potency [3] > 20.6 µM

CCNC(=O)COn1c(SCC(=O)NCC)nc2ccccc2c1=O
inactive: activity change, negative = inhibition [1] -9.03% | activity, negative = inhibition [2] 8.5% | Potency [3] > 20.6 µM

CCOC(=O)C1=C(CSc2nc3c(cc2C#N)CCC3)OC(N)=C(C#N)C1c1ccccc1 (centres undefined)
inactive: activity change, negative = inhibition [1] 0.107% | activity, negative = inhibition [2] -16.4% | Potency [3] > 20.6 µM

COc1ccc(C2NC(=O)NC(O)(C(F)(F)F)C2C(=O)c2ccc(F)cc2)cc1 (centres undefined)
inactive: activity change, negative = inhibition [1] -8.86% | activity, negative = inhibition [2] -0.989% | Potency [3] > 20.6 µM

Cn1nnc2c(sc3nc(N4CCOCC4)c4c(c32)CCCC4)c1=O
inactive: activity change, negative = inhibition [1] -0.625% | activity, negative = inhibition [2] -0.897% | Potency [3] > 20.6 µM

Clc1ccc(-n2ncc3c(NCc4cccs4)ncnc32)cc1
inactive: activity change, negative = inhibition [1] 13.8% | activity, negative = inhibition [2] -14.7% | Potency [3] > 20.6 µM

Nc1c(C(=O)NCC2CCCO2)c2nc3ccccc3nc2n1/N=C/c1ccncc1 (centres undefined)
inactive: activity change, negative = inhibition [1] -7.06% | activity, negative = inhibition [2] -9.64% | Potency [3] > 20.6 µM

CCc1nc2sc3c(c2c(=O)o1)CCCC3
inactive: activity change, negative = inhibition [1] -11.3% | activity, negative = inhibition [2] 3.67% | Potency [3] > 20.6 µM

CNC(=O)CC(C(=O)O)c1ccc(OC(C)C)cc1 (centres undefined)
inactive: activity change, negative = inhibition [1] 5.59% | activity, negative = inhibition [2] 5.76% | Potency [3] > 20.6 µM

CCCCNC1=C(Br)C(=O)CC(C)(C)C1
inactive: activity change, negative = inhibition [1] 4.07% | activity, negative = inhibition [2] -6.99% | Potency [3] > 20.6 µM

Cc1nc2c(c(=O)n1CC1CCCO1)c1nc3ccccc3nc1n2Cc1ccc2c(c1)OCO2 (centres undefined)
inactive: activity change, negative = inhibition [1] 1.65% | activity, negative = inhibition [2] -13.4% | Potency [3] > 20.6 µM

CCC1(C)Cc2c(sc3c2c(=O)n(C)c2nnc(SCC(=O)c4ccc(Cl)cc4)n32)CO1 (centres undefined)
inactive: activity change, negative = inhibition [1] -5.39% | activity, negative = inhibition [2] -5.38% | Potency [3] > 20.6 µM

COc1ccc(N2CCN(C3CC(=O)NC3=O)CC2)cc1 (centres undefined)
inactive: activity change, negative = inhibition [1] -0.252% | activity, negative = inhibition [2] 17.5% | Potency [3] > 20.6 µM

COc1ccc(C2/C(=C(\O)c3ccc4c(c3)OCCO4)C(=O)C(=O)N2CCCN(C)C)cc1 (centres undefined)
inactive: activity change, negative = inhibition [1] 8.31% | activity, negative = inhibition [2] 2.89% | Potency [3] > 20.6 µM

Fc1ccc2[nH]c3c(N4CCN(C5CCCCC5)CC4)ncnc3c2c1
inactive: activity change, negative = inhibition [1] 7.44% | activity, negative = inhibition [2] 16.1% | Potency [3] > 20.6 µM

N#CCSc1nc2sc3c(c2c(=O)n1C1CCCCC1)CCCC3
inactive: activity change, negative = inhibition [1] -7.41% | activity, negative = inhibition [2] 6.22% | Potency [3] > 20.6 µM

O=C(NCCN1CCCCC1)/C(=N\O)c1ccccc1
inactive: activity change, negative = inhibition [1] -7.56% | activity, negative = inhibition [2] -1.14% | Potency [3] > 20.6 µM

O=C(CSc1nc2ccccc2c(=O)n1CC1CCCCC1)N1CCOCC1
inactive: activity change, negative = inhibition [1] -23.4% | activity, negative = inhibition [2] -21.6% | Potency [3] > 20.6 µM

CCN(CC)C(=O)CSc1nc2ccccc2c(=O)n1CC1CCCCC1
inactive: activity change, negative = inhibition [1] -21.3% | activity, negative = inhibition [2] -17.5% | Potency [3] > 20.6 µM

Cc1cc2c(c(=O)n1Cc1ccccn1)C(c1ccc3c(c1)OCO3)C(C#N)=C(N)O2 (centres undefined)
inactive: activity change, negative = inhibition [1] -7.52% | activity, negative = inhibition [2] -11.7% | Potency [3] > 20.6 µM

O=C1NC2c3ccccc3C(=O)N2c2c1cnn2-c1ccccc1 (centres undefined)
inactive: activity change, negative = inhibition [1] -6.7% | activity, negative = inhibition [2] -7.17% | Potency [3] > 20.6 µM

COc1cc(OC)cc(C(=O)N2CCC(N3CCCCCC3)CC2)c1
inactive: activity change, negative = inhibition [1] -0.714% | activity, negative = inhibition [2] 0.747% | Potency [3] > 20.6 µM

O=c1c2ccccc2[nH]c(=S)n1CCN1CCC(=C(c2ccc(F)cc2)c2ccc(F)cc2)CC1
inactive: activity change, negative = inhibition [1] 10.4% | activity, negative = inhibition [2] -6.03% | Potency [3] > 20.6 µM

Nc1[nH]nc2nc(NCc3ccccc3)c3c(c12)CCN(Cc1ccccc1)C3
inactive: activity change, negative = inhibition [1] -11.4% | activity, negative = inhibition [2] 6.86% | Potency [3] > 20.6 µM

CCc1cc(=O)oc2c(CN3CCN(C)CC3)c(O)c(Cl)cc12
inactive: activity change, negative = inhibition [1] 12.5% | activity, negative = inhibition [2] 2.51% | Potency [3] > 20.6 µM

CCOC(=O)c1[nH]c2ccccc2c1N=C(C)N(CC)CC
inactive: activity change, negative = inhibition [1] 4.17% | activity, negative = inhibition [2] 5.19% | Potency [3] > 20.6 µM

Cc1nn(C)cc1/C=N/n1nnnc1N
inactive: activity change, negative = inhibition [1] 0.525% | activity, negative = inhibition [2] -1.52% | Potency [3] > 20.6 µM

COc1ccc2c(c1OC)C(=O)N1c3ccccc3C(=O)N(c3ccc(F)cc3)C21 (centres undefined)
inactive: activity change, negative = inhibition [1] -3.68% | activity, negative = inhibition [2] -12.3% | Potency [3] > 20.6 µM

CCOP(=O)(c1ccccc1)c1nc(-c2ccccc2C)oc1N1CCCCC1 (centres undefined)
inactive: activity change, negative = inhibition [1] -1.96% | activity, negative = inhibition [2] 0.694% | Potency [3] > 20.6 µM

CCOC(=O)/C(C#N)=C1\Nc2ccccc2N=C1N(CC(C)C)CC(C)C
inactive: activity change, negative = inhibition [1] 11.2% | activity, negative = inhibition [2] -4.73% | Potency [3] > 20.6 µM

CCOC(=O)c1c(NC(=O)CCN2CCOCC2)sc2c1CC(C)(C)OC2
inactive: activity change, negative = inhibition [1] -21.7% | activity, negative = inhibition [2] -5.77% | Potency [3] > 20.6 µM

Cc1ccc(-n2ncc3c(N4CCC(C(N)=O)CC4)ncnc32)c(C)c1
inactive: activity change, negative = inhibition [1] 5.42% | activity, negative = inhibition [2] -2.42% | Potency [3] > 20.6 µM

CCOC(=O)C1=C(N)c2ccccc2CC1C(C)C (centres undefined)
inactive: activity change, negative = inhibition [1] -3.93% | activity, negative = inhibition [2] -8.13% | Potency [3] > 20.6 µM

C=CCNc1nnc(SC2CC(=O)N(c3ccc(OC)cc3)C2=O)s1 (centres undefined)
inactive: activity change, negative = inhibition [1] -11.6% | activity, negative = inhibition [2] -1.82% | Potency [3] > 20.6 µM

COc1ccccc1N1CCN(CCCCOc2ccc(F)cc2)CC1
inactive: activity change, negative = inhibition [1] 18.8% | activity, negative = inhibition [2] 5.73% | Potency [3] > 20.6 µM

CCN(CC)CCCn1c(C)cc2c(c1=O)C(c1cccc(Cl)c1)C(C#N)=C(N)O2 (centres undefined)
inactive: activity change, negative = inhibition [1] -4.22% | activity, negative = inhibition [2] -2.98% | Potency [3] > 20.6 µM

CCC1(C)Cc2c(sc3c2c(=O)n(C)c2nnc(SCc4ccccc4)n32)CO1 (centres undefined)
inactive: activity change, negative = inhibition [1] -2.66% | activity, negative = inhibition [2] 1.36% | Potency [3] > 20.6 µM

CCOc1ccc(C2C=C(c3ccccc3)Nc3ncnn32)cc1 (centres undefined)
inactive: activity change, negative = inhibition [1] -28.8% | activity, negative = inhibition [2] -2.5% | Potency [3] > 20.6 µM

CC(C)(C)OC(=O)NCCC(=O)Oc1ccc2ccc(=O)oc2c1
inactive: activity change, negative = inhibition [1] 16.1% | activity, negative = inhibition [2] 12.7% | Potency [3] > 20.6 µM

COCCCNc1nc(-c2ccncc2)nc2ccccc12
inactive: activity change, negative = inhibition [1] -12.4% | activity, negative = inhibition [2] -12.9% | Potency [3] > 20.6 µM

COc1cc(/C=N/O)ccc1OCc1ccc(C(=O)O)cc1
inactive: activity change, negative = inhibition [1] -13.9% | activity, negative = inhibition [2] -11.7% | Potency [3] > 20.6 µM

CCN(CC)Cc1cc(C(C)=O)ccc1OCC(C)C
inactive: activity change, negative = inhibition [1] 23.1% | activity, negative = inhibition [2] 13.1% | Potency [3] > 20.6 µM

COc1ccc(/C=C/C2=NC(=C\N(C)C)/C(=O)O2)cc1
inactive: activity change, negative = inhibition [1] -4.1% | activity, negative = inhibition [2] -0.663% | Potency [3] > 20.6 µM

COc1ccc2c(c1OC)C(=O)N1c3ccccc3C(=O)N(c3ccccc3F)C21 (centres undefined)
inactive: activity change, negative = inhibition [1] -4.99% | activity, negative = inhibition [2] -18.4% | Potency [3] > 20.6 µM

CCOC(=O)c1nc(N)c(C(=O)OCC)[nH]1
inactive: activity change, negative = inhibition [1] 8.92% | activity, negative = inhibition [2] 6.9% | Potency [3] > 20.6 µM

COc1cccc(NC(=O)C2CC(=O)n3cnnc3S2)c1 (centres undefined)
inactive: activity change, negative = inhibition [1] -17.5% | activity, negative = inhibition [2] -7.33% | Potency [3] > 20.6 µM

COc1ccc(CN(C#N)c2nc(SC)nc(N(C)C)n2)cc1
inactive: activity change, negative = inhibition [1] -3.69% | activity, negative = inhibition [2] 2.92% | Potency [3] > 20.6 µM

CCCCCCSC1=C(C#N)C(c2ccccc2)CC(=O)N1 (centres undefined)
inactive: activity change, negative = inhibition [1] -25.4% | activity, negative = inhibition [2] -19.8% | Potency [3] > 20.6 µM

COCCCn1cnc2c(c1=O)c1nc3ccccc3nc1n2CCc1ccccc1
inactive: activity change, negative = inhibition [1] -15.7% | activity, negative = inhibition [2] -9.66% | Potency [3] > 20.6 µM
